Laboratory results from PubChem BioAssay AID686979 (National Center for Advancing Translational Sciences (NCATS), 2013).
“And” between values parts separate entries of the source, which are not always exact repeats. Identical values can stand only once. The whole screen tested about 420,000 compounds, of which about 50,000 (12%) were called active. A call without a number means that no potency is given here. About 26% were inconclusive and are not listed. Calls come from the whole dose curve; as a rule, active = well fitted inhibition curve with a large enough effect; inconclusive = small, poorly fitted or top-dose-only effect; inactive = flat fitted curve, though single readings scatter. The sample as a whole holds a higher share of actives than the screen did.
Potency is the fitted concentration of half-maximal effect.

Assay: qHTS for Inhibitors of human tyrosyl-DNA phosphodiesterase 1 (TDP1): qHTS in cells in presence of CPT; note: nearly all actives have a fitted effect of over 55% in size
Settings: chicken DT40 Tdp1-/-;hTDP1 cells + 20 nM CPT, ATP luminescence, 48 h; series mostly up to 46.2 µM
Procedure, shortened: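 Chicken DT40 Tdp1-/- cells stably complemented with human TDP1 were seeded at 400 cells/well in medium containing 20 nM camptothecin, exposed to pin-transferred compounds, and grown at 37 °C for at least 48 hr. Viability was read as ATP luminescence.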
In the case of `CC(C)c1cc(C(=O)N/N=C/c2ccoc2)c(O)c(C(C)C)c1`, the Potency is reported as “inactive”. With `CCOC(=O)C1CCN(S(=O)(=O)c2c(C)noc2C)CC1` the Potency was “inactive”. With `O=C(O)CCCCCCCCCC[n+]1ccccc1` the Potency was “inactive”. In the case of `Cc1nnc(N2CCCC(C(=O)NCCN(C)C)C2)c2nn(-c3ccccc3)c(C)c12` (stereo not drawn), the Potency is reported as “inactive”. For `CCCc1nn(C)c2c(=O)[nH]c(-c3cc(S(N)(=O)=O)ccc3OCC)nc12`, the Potency was “inactive”. In the case of `COc1ccc2c(c1)c(C(=O)N/N=C/c1cccs1)c(C)n2C`, the Potency is reported as 9.2 µM (active). For `OCC(O)C1OCOC(C(O)CO)C1O` (stereo not drawn), the Potency was “inactive”. For `CCc1ccc(N(C(=O)c2csnn2)C(C(=O)NC2CCCCC2)c2ccncc2)cc1` (stereo not drawn), the Potency was “inactive”. For `C/C=C/C=C/C(=O)O`, the Potency was “inactive”. For `CCc1nnc(NC(=O)/C=C/c2ccc(C)o2)s1`, the Potency was “inactive”. For `COc1cc(NC(=O)NCC2CCN(Cc3ccc(C)cc3)CC2)cc(OC)c1OC`, the Potency was “inactive”. For `CCOc1cccc(NC(=O)CC#N)c1`, the Potency was “inactive”. For `COc1cc(NS(=O)(=O)c2cccs2)cc(OC)c1`, the Potency was “inactive”. With `CC1(C)c2[nH]c3ccccc3c2C[C@H]2C(=O)N(N)CC(=O)N21` the Potency was “inactive”. For `CCCCc1c(-c2ccc(Cl)cc2)ncn1CCc1ccccc1OC`, the Potency was 4.61 µM (active). With `Cc1cc2ccccc2n1CCC(=O)O` the Potency was “inactive”. For `COc1cc(NC(=O)c2cc(-c3ccc(F)cc3OC(C)C)n[nH]2)cc(OC)c1OC`, the Potency was 14.6 µM (active). For `COc1ccc(S(=O)(=O)NC(C)C(=O)N2CCCCCC2)cc1` (stereo not drawn), the Potency was “inactive”. In the case of `CCCCCCCN=C(C)c1ccccc1O`, the Potency is reported as “inactive”. For `COc1ccc(NC(=O)c2cc(-c3cc(OC)c(OC)c(OC)c3)nc3ccccc23)c(OC)c1`, the Potency was 13 µM (active). For `COC(=O)C1=NNC2(c3ccc(C)cc3)C(=O)N(c3cccc(C)c3C)C(=O)C12` (stereo not drawn), the Potency was “inactive”. For `Cc1csc(NCC(=O)c2c[nH]c3ccccc23)n1`, the Potency was “inactive”. With `CCCC[C@@H]1CN=C(N)N1CCc1cc(C(F)(F)F)cc(C(F)(F)F)c1` the Potency was 3.66 µM (active). In the case of `N#CCCC(C#N)(c1cccnc1)N1CCOCC1` (stereo not drawn), the Potency is reported as “inactive”. For `COc1cc(NC(=O)c2cncc(-c3ccc(C#N)cc3)c2)cc(C(=O)Nc2cccc(C(F)(F)F)c2)c1`, the Potency was 8.2 µM (active) and 16.4 µM (active). With `O=C1CC2(CCCC2)Oc2ccc(Cl)cc21` the Potency was “inactive”. In the case of `COCCCC1CCN(C(=O)C2CCC(=O)N(C3CCCCCC3)C2)CC1` (stereo not drawn), the Potency is reported as “inactive”. In the case of `COc1ccc(C(=O)NCc2nnc(SCC(=O)Nc3cccc(OC)c3)o2)cc1`, the Potency is reported as “inactive”. In the case of `O=[N+]([O-])c1ccc2c(c1)C(N1CCOCC1)/C(=C/C1(O)CCCCC1)O2` (stereo not drawn), the Potency is reported as “inactive”. For `COc1cccc(NC(=O)C(=O)NCC(c2ccc3c(c2)OCO3)N2CCN(C)CC2)c1` (stereo not drawn), the Potency was “inactive”. For `CC(=O)c1cccc(OCc2cc(C(=O)NC(C)Cc3cccnc3)no2)c1` (stereo not drawn), the Potency was 16.4 µM (active). With `O=[N+]([O-])c1ccc(N2CCN(c3ccc(O)cc3)CC2)c(Cl)c1` the Potency was “inactive”. With `CCc1nc2c(=O)[nH]cnc2o1` the Potency was “inactive”. In the case of `COc1ncc2nc(-c3ccc(Cl)cc3)c(=O)n(-c3ccccc3)c2n1`, the Potency is reported as “inactive”. In the case of `Nc1ccc(-n2nncc2-c2ccco2)cc1`, the Potency is reported as “inactive”. For `CCOCCCN(C)C1CCN(C(=O)c2oc3ccccc3c2NC(=O)Cc2cccc([N+](=O)[O-])c2)CC1`, the Potency was “inactive”. With `N#Cc1cccc(NC(=O)COC(=O)c2ccccc2C(=O)c2ccc(Cl)c([N+](=O)[O-])c2)c1` the Potency was 20.6 µM (active). For `COc1cc2c(cc1O)C(SC)=NC(C)(C)C2`, the Potency was 25.9 µM (active). For `COc1cccc(-n2c(=S)sc3c(=O)n(-c4ccccc4C)c(SCC(=O)O)nc32)c1`, the Potency was “inactive”. For `Cc1ccc(N/C=C/C(=O)c2ccccc2)cc1C`, the Potency was “inactive”. With `CC(=O)c1cc(CN2CCC(n3nccc3NC(=O)c3ccccc3Cl)CC2)cs1` the Potency was “inactive”. In the case of `CCCN(CC(=O)Nc1ccccc1C)C(=O)c1ccc2[nH]c3c(c2c1)CC(C)CC3` (stereo not drawn), the Potency is reported as 20.6 µM (active). With `CC(C)(O)CCC(O)[C@@](C)(O)C1CC[C@]2(O)C3=CC(=O)C4CC(O)C(O)C[C@]4(C)C3CC[C@]12C` (stereo partly drawn) the Potency was “inactive”. With `O=C(/C=C/c1c(F)cccc1Cl)Nc1nn[nH]n1` the Potency was “inactive”. For `CC(C)(C)NC(=O)NC(=O)COC(=O)Cc1ccc(Cl)cc1Cl`, the Potency was “inactive”. With `CCOC(=O)c1c(NC(=O)/C=C/c2ccc(OC)cc2)sc2c1CCC(C)C2` (stereo not drawn) the Potency was “inactive”. In the case of `Cc1ccc(S(=O)(=O)N(Cc2ccccc2)c2ccccn2)cc1[N+](=O)[O-]`, the Potency is reported as “inactive”. For `CCCC[C@@H]1CN=C(N)N1CCc1cccc(F)c1`, the Potency was 9.2 µM (active). With `C[C@H](NC(=O)c1nc[nH]c1C(=O)N[C@@H](C)C(=O)OC(C)(C)C)C(=O)OC(C)(C)C` the Potency was “inactive”. With `O=c1c(F)cn(C2CCCO2)c(=O)n1Cc1ccccc1Cl` (stereo not drawn) the Potency was “inactive”. With `COC(=O)c1sc(NC(=O)c2ccc(OC)cc2OC)nc1C` the Potency was “inactive”. In the case of `CCOc1ccc(S(=O)(=O)N2CCC(C(=O)NCC(=O)Nc3cccc(Cl)c3C)CC2)cc1`, the Potency is reported as “inactive”. For `Nc1nnnn1/N=C/c1cccc(Br)c1`, the Potency was “inactive”. In the case of `C=CCn1c(SCC(=O)NC)nnc1C12CC3CC(CC(C3)C1)C2`, the Potency is reported as “inactive”. With `CCN(CC(=O)NCc1ccco1)S(=O)(=O)c1ccc(F)cc1` the Potency was “inactive”. For `CCOC(=O)Cc1cccc(-c2cc(CCCCCCc3ccc(O[C@H]4O[C@H](COC(C)=O)[C@@H](OC(C)=O)[C@H](OC(C)=O)[C@@H]4OC(C)=O)c(-c4cccc(CC(=O)OCC)c4)c3)ccc2O[C@H]2O[C@H](COC(C)=O)[C@@H](OC(C)=O)[C@H](OC(C)=O)[C@@H]2OC(C)=O)c1`, the Potency was “inactive”. With `CCOC(=O)C1=CCC2C(=O)N(Cc3ccccc3)C(=O)C12` (stereo not drawn) the Potency was “inactive”. For `Cc1c(NC(=O)c2cc(-c3ccc(Br)cc3)on2)c(=O)n(-c2ccccc2)n1C`, the Potency was “inactive”. With `COc1cc(C(=O)Nc2ccc(-n3c(C)nc4ccccc4c3=O)cc2)cc(OC)c1OC` the Potency was 16.4 µM (active). For `Cc1ncn(C23CC4CC(CC(O)(C4)C2)C3)n1`, the Potency was “inactive”. With `Cc1cc(=O)oc2c1ccc1ccccc12` the Potency was “inactive”. For `O=C(NCc1ccccc1Cl)C1CCN(S(=O)(=O)c2cccc3nonc23)CC1`, the Potency was “inactive”. In the case of `Cc1ccc(C)c(NC(=O)COC(=O)c2nn(C)c(=O)c3ccccc23)c1`, the Potency is reported as “inactive”. In the case of `CC(=O)NC(CC(=O)Nc1nc(-c2ccccc2)c(C(C)=O)s1)c1ccccc1` (stereo not drawn), the Potency is reported as “inactive”. With `COC(=O)C(Cc1c[nH]c2ccccc12)NC(=O)CCNC(=O)c1ccco1` (stereo not drawn) the Potency was “inactive”. With `O=C1[C@@H](c2ccccc2)[C@@H](c2ccccc2)N1c1cccnc1` the Potency was 16.4 µM (active). For `CN(C)c1ccc(-c2nnc(-c3cccnc3)o2)cc1`, the Potency was “inactive”. With `COc1ccc2c(c1)CCC/C2=N\OC(=O)c1ccccc1F` the Potency was “inactive”. With `CC(C)(C)c1cc[n+](-c2[nH]c(=O)sc2/C=N/N=C(\[O-])c2ccccc2)cc1` the Potency was “inactive”. In the case of `O=CN1CCN(C(=O)c2ccc3c(c2)OCO3)CC1`, the Potency is reported as “inactive”. For `Cc1cccc(C)c1NC(=O)CSc1nc2c([nH]1)c(=O)n(C)c(=O)n2C`, the Potency was “inactive”. With `O=C(c1ccc(CSc2ccccc2)cc1)N1CCCCCC1` the Potency was “inactive”. In the case of `O=c1[nH]c2ccccc2n2c(-c3ccccc3)nnc12`, the Potency is reported as 20.6 µM (active). With `CC(=O)N1c2ccc(S(=O)(=O)N3CCCC(C(=O)Nc4cccc(F)c4)C3)cc2CC1C` (stereo not drawn) the Potency was 11.6 µM (active). With `CCOC(=O)C1CCN(Cc2nnc(-c3cccc(Br)c3)o2)CC1` the Potency was “inactive”. With `Cc1ccsc1C1C(C#N)=C(N)OC2=C1C(=O)CC(C)(C)C2` (stereo not drawn) the Potency was “inactive”. For `O=C(c1ccc(Cn2cc([N+](=O)[O-])cn2)o1)N1CCCC1`, the Potency was “inactive”. In the case of `N#CCCN(C(=O)Nc1ccc(Cl)c(Cl)c1)C1CCCCC1`, the Potency is reported as “inactive”. In the case of `N#C/C(=C(\O)C(F)(F)F)c1nnc2n1CCCCC2`, the Potency is reported as “inactive”. With `COc1ccc2c(c1)C(c1cccs1)=NNC(c1cccnc1)=N2` the Potency was “inactive”. In the case of `NC(=O)CSc1nnc(NC(=O)c2ccc(Br)o2)s1`, the Potency is reported as “inactive”. For `NC1=NC(c2ccc([N+](=O)[O-])cc2)N(c2ccc(F)cc2)C(N)=N1` (stereo not drawn), the Potency was “inactive”. With `CCOC(=O)N1CCN(S(=O)(=O)c2ccc(Br)cc2)CC1` the Potency was “inactive”. In the case of `CCCCn1c(N)c(N(CC(C)C)C(=O)c2cccc(S(=O)(=O)N3CCN(C(C)=O)CC3)c2)c(=O)[nH]c1=O`, the Potency is reported as “inactive”. In the case of `O=C(c1cccnc1)N(Cc1ccccc1)C(=O)c1cccnc1`, the Potency is reported as “inactive”. For `Cc1ccc2c(Cl)c(C(=O)NCCCn3ccnc3)sc2c1`, the Potency was “inactive”. In the case of `Oc1ccc(Cl)cc1/C=N/c1nc2ccccc2[nH]1`, the Potency is reported as “inactive”. For `Cc1cc(SCc2c(F)cccc2Cl)nc(=O)[nH]1`, the Potency was “inactive”. In the case of `Cc1cc(=O)n2nc(N3CCC(C(=O)Nc4c(F)c(F)c(F)c(F)c4F)CC3)sc2n1`, the Potency is reported as “inactive”. With `COc1ccc(S(=O)(=O)N2CCC(C(=O)N3CCCC3)CC2)cc1C` the Potency was “inactive”. For `O=C(O)C1CCC(CNS(=O)(=O)c2ccc(Br)cc2)CC1` (stereo not drawn), the Potency was “inactive”. For `COC(=O)C1=C(O)/C(=C/c2ccc(OCC(=O)Nc3ccccc3)cc2)N=C1C`, the Potency was “inactive”. In the case of `CC1(C)S[C@@H]2[C@H](N=CN3CCCCCC3)C(=O)N2[C@H]1C(=O)O`, the Potency is reported as “inactive”. In the case of `CCOC(=O)c1ccccc1NS(=O)(=O)c1c(C)nc2sccn2c1=O`, the Potency is reported as “inactive”. In the case of `CCOc1cc(C(=S)N2CCOCC2)ccc1OS(=O)(=O)c1ccc(Br)cc1`, the Potency is reported as “inactive”. With `COc1ccc(CCn2c(=N)c(C(=O)NCc3ccco3)cc3c(=O)n4cccc(C)c4nc32)cc1` the Potency was 20.6 µM (active). For `O=C(c1c(F)cccc1Cl)N1CCN(c2ccccn2)CC1`, the Potency was “inactive”. For `COc1ccc(NC(=O)CCC(=O)Nc2nnc(C3CCCCC3)s2)cc1`, the Potency was “inactive”.
